For assay [1], the target named is Cellular tumor antigen p53 (Homo sapiens) (UniProt P04637). Description: TOX21_p53_BLA_p2_ratio: Tox21 HCT-116 p53 Agonism Beta-lactamase Assay, Ratio, Phase 2 (AID 2283592). Put shortly: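 HCT116 cells carrying a p53-responsive beta-lactamase reporter were plated, incubated 5 h at 37C, then dosed with compounds in DMSO (217-fold dilution) for 16 h. CCF4-AM substrate was added for 2 h at room temperature; the 460/530 nm emission ratio gave gain-of-signal activity relative to DMSO.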
Chain of Cellular tumor antigen p53 (Homo sapiens) (P04637 whole entry, looked up): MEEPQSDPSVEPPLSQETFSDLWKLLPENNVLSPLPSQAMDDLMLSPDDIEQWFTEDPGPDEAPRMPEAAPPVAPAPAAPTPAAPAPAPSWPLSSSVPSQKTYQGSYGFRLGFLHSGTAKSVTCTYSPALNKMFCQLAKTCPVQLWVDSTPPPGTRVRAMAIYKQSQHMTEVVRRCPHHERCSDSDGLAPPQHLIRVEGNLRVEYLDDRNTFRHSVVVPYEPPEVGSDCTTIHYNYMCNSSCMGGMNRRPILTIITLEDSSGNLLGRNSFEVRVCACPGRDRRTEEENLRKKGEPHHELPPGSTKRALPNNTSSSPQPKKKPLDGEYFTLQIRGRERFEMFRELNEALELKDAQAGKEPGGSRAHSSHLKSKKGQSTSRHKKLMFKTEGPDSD

A short description of assay [2]: TOX21_p53_BLA_p3_viability: Viability Assessment in the Tox21 HCT-116 p53 Agonism Beta-lactamase Assay, Phase 3 (AID 2283593).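 Note: cells exposed to compound for 16 h before reading.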 Put shortly:
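HCT116 cells, 4000/well, dosed 5 h after plating by pin transfer (217-fold dilution from DMSO stock) and incubated 16 h at 37C, 5% CO2. Viability read as ATP luminescence with CellTiter-Glo after 30 min at room temperature.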

The target in assay [3] is Cellular tumor antigen p53 (Homo sapiens) (UniProt P04637). Description: TOX21_p53_BLA_p3_ratio: Tox21 HCT-116 p53 Agonism Beta-lactamase Assay, Ratio, Phase 3 (AID 2283596). Put shortly:
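HCT116 p53-bla cells (4000/well) given compound in DMSO (217-fold dilution) after 5 h, incubated 16 h at 37C. CCF4-AM substrate 2 h at room temperature; 460/530 nm emission ratio, gain fitted against DMSO.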

A short description of assay [4]: TOX21_p53_BLA_p5_viability: Viability Assessment in the Tox21 HCT-116 p53 Agonism Beta-lactamase Assay, Phase 5 (AID 2283600). Put shortly:
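Cells were plated at 4000/well, rested 5 h at 37C, then given compounds in DMSO (217-fold dilution) for 16 h at 37C, 5% CO2. Following the CCF4-AM beta-lactamase read, CellTiter-Glo was added and luminescence was read after 30 min at room temperature.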

The nature of assay [5]: TOX21_p53_BLA_p4_viability: Viability Assessment in the Tox21 HCT-116 p53 Agonism Beta-lactamase Assay, Phase 4 (AID 2283597).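 Note: hits lower the luminescence signal meaning cytotoxicity.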 Put shortly: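 HCT116 p53-bla cells (4000/well) rested 5 h at 37C, then received compounds in DMSO (217-fold dilution) for 16 h at 37C, 5% CO2. CellTiter-Glo was added after the CCF4-AM read, and luminescence was read after 30 min at room temperature.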

For assay [6], the target named is Cellular tumor antigen p53 (Homo sapiens) (UniProt P04637). Put plainly: TOX21_p53_BLA_p5_ratio: Tox21 HCT-116 p53 Agonism Beta-lactamase Assay, Ratio, Phase 5 (AID 2283599). The method in brief:
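HCT-116 p53-bla cells (4000/well) plated 5 h, dosed with compound (217-fold DMSO dilution) for 16 h at 37 C; CCF4-AM substrate 2 h at room temperature. Activity is the 460/530 nm emission ratio (405 nm excitation), fitted in gain-of-signal direction versus DMSO.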

For assay [7] the target is unchanged. Description: TOX21_p53_BLA_p4_ratio: Tox21 HCT-116 p53 Agonism Beta-lactamase Assay, Ratio, Phase 4 (AID 2283601). Put shortly: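 HCT-116 p53 beta-lactamase reporter cells (4000/well) preincubated 5 h, then compound (217-fold dilution of DMSO stock) for 16 h at 37C. CCF4-AM substrate added 2 h at room temperature; 460/530 nm emission ratio fitted upward versus DMSO.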

Assay [8] in a line: CCTE_Harrill_HTTr_Viability_MCF7: CCTE's 6-hour Cell Viability Assessment for the High-Throughput Transcriptomics (HTTr) Platform, in MCF-7 cells cultured in DMEM + 10% fetal bovine serum, Harrill Lab (AID 2284010; active = hit-call score of the fitted dose curve at least 0.9, where 1 is the maximum; inactive = score below 0.9). The method in brief: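 Viability measured through PI dye exclusion by high-content imaging at 6 h post-dosing.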
Assay [9] is described as follows: CCTE_Harrill_HTTr_Apoptosis_MCF7: CCTE's 6-hour Apoptosis Assessment for the High-Throughput Transcriptomics (HTTr) Platform, in MCF-7 cells cultured in DMEM + 10% fetal bovine serum, Harrill Lab (AID 2284011; active = hit-call score of the fitted dose curve at least 0.9, where 1 is the maximum; inactive = score below 0.9). The method in brief:
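MCF-7 cells in DMEM + 10% fetal bovine serum were exposed to chemicals for 6 hours over an eight-point dilution series. Caspase-3/7 activation was imaged by high content imaging with CellEvent Caspase 3/7 Green; bidirectional fitting used DMSO as baseline.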

Assay [10] concerns the target PGR (gene 5241) (UniProt P06401). Put plainly: TOX21_PR_BLA_Followup_Agonist_ratio: Tox21 HEK293 Progesterone Receptor (PR) Agonism Beta-lactamase Follow-Up Assay, Ratio (AID 2283933). Put shortly:
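Agonist-mode follow-up in HEK293T cells carrying a UAS-driven beta-lactamase reporter, grown in 2% charcoal-stripped serum. Compounds act for 16 hr; activity is the ch2/ch1 cleavage ratio, with same-well CellTiter-Glo viability run in parallel.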

For assay [11] the target is unchanged. Put plainly: TOX21_PR_BLA_Followup_Antagonist_ratio: Tox21 HEK293 Progesterone Receptor (PR) Antagonism Beta-lactamase Follow-Up Assay, Ratio (AID 2283934).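 Note: PR-UAS-bla HEK293T cells stimulated with 1 nM R5020 agonist for 16 hr.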 Put shortly:
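Antagonist mode used 1 nM R5020 (final) as agonist on a beta-lactamase reporter line in HEK293T cells. Activity was taken from the substrate cleavage ratio after 16 hr exposure.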

Assay [12] is described as follows: TOX21_PR_BLA_Followup_Agonist_viability: Viability Assessment in the Tox21 HEK293 Progesterone Receptor (PR) Agonism Beta-lactamase Follow-Up Assay (AID 2283935).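 Note: signal loss means lower viability so actives are cytotoxic.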 Put shortly:
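Multiplexed viability counter-screen: ATP-coupled luciferase signal measured after 30 min at room temperature, following 16 hr compound treatment of PR-UAS-bla HEK293T cells grown in charcoal-stripped serum.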

The target in assay [13] is PGR (gene 5241) (UniProt P06401). Put plainly: TOX21_PR_LUC_Followup_Agonist: Tox21 HEK293 Progesterone Receptor (PR) Agonism Luciferase Follow-Up Assay (AID 2283937; active = hit-call score of the fitted dose curve at least 0.9, where 1 is the maximum; inactive = score below 0.9). The method in brief: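 Agonist mode: reporter cells carrying PR-A and luciferase are treated 16 h with test compounds at 37C. Luciferase induction is measured by luminescence and fitted upward against DMSO.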
Chain of PGR (gene 5241) (P06401 whole entry, looked up): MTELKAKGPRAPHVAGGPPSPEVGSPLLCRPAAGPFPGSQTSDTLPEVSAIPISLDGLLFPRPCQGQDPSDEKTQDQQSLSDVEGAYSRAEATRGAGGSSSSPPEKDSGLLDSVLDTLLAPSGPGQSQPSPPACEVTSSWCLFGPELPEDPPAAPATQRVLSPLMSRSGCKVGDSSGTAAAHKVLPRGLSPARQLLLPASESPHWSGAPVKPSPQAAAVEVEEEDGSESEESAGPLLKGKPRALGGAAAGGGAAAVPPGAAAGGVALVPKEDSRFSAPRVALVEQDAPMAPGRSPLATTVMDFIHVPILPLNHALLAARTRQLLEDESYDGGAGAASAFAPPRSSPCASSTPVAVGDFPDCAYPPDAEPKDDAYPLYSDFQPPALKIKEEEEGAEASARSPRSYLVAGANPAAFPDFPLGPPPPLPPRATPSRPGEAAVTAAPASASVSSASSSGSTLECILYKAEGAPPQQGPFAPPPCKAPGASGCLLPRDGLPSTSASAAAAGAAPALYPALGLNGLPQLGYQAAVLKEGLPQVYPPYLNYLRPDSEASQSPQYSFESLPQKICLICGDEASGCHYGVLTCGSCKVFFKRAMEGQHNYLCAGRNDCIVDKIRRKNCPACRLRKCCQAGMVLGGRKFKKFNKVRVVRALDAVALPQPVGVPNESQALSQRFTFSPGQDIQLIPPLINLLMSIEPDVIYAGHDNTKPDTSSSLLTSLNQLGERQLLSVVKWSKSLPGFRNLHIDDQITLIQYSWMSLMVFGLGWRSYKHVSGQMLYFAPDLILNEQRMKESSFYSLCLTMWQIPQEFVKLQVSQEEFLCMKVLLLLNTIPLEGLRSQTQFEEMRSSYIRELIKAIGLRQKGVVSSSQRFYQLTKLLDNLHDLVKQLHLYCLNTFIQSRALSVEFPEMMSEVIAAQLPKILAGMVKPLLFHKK

Assay [14] in a line: TOX21_PR_LUC_Followup_Antagonist_viability: Viability Assessment in the Tox21 HEK293 Progesterone Receptor (PR) Antagonism Luciferase Follow-Up Assay (AID 2283940). The method in brief: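 Cellular ATP, measured with luciferase-coupled CellTiter-Glo, served as the viability endpoint after HEK293-PR-A-luc cells were exposed to test compounds for 16 h at 37C.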
Assay [15] in a line: TOX21_PR_LUC_Followup_Agonist_viability: Viability Assessment in the Tox21 HEK293 Progesterone Receptor (PR) Agonism Luciferase Follow-Up Assay (AID 2283941).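 Note: loss of signal means cytotoxicity so actives lower viability.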 The method in brief:
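Luminescent ATP quantitation (CellTiter-Glo) serves as the read-out; a drop flags cytotoxic compounds. Cells are HEK293-PR-A-luc grown in 10% charcoal-stripped FBS, plated 3,000/well, and exposed to compound for 16 h.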

Structures are written as SMILES. Results filed as inconclusive are left out. Activity calls are given as the source filed them. Rule for the calls, unless noted: active = hit-call score of the fitted dose curve at least 0.9, where 1 is the maximum; inconclusive = response in the unintended direction; inactive = score below 0.9.

On to `CCC(=O)O[C@H]1[C@@H](N2CCCCC2)C[C@H]2[C@@H]3CC[C@H]4C[C@H](OC(C)=O)[C@@H](N5CCCCC5)C[C@]4(C)[C@H]3CC[C@@]21C`, for which the result in assay [1], in [2], in assay [3] and in assay [4] was inactive.
With `CN(C)CCc1c[nH]c2cccc(O)c12`, the result in assay [1], in [3], in [5] and in assay [6] was inactive.
With `COc1ccc2c(c1)C13CCCC[C@@H]1C(C2)N(C)CC3` (stereo partly specified), the result in assay [1], in [3], in [5] and in [6] was inactive.
For `CN1CCCC(=C(c2cccs2)c2cccs2)C1`, the outcome in [1] and in assay [3] was inactive.
Take `CC(N)=S`: the result in assay [1], in assay [2], in assay [4], in assay [7], in assay [8] and in assay [9] was inactive.
Take `ClCOCCl`: the outcome in assay [1], in assay [2], in assay [6] and in assay [4] was inactive.
As to `COC1=CC(=O)O[C@@H](/C=C/c2ccccc2)C1`, the result in assay [1], in [2], in assay [5], in assay [4] and in assay [7] was inactive.
Consider `Brc1c(Br)c(Br)c(Br)c(Br)c1Br`, for which the result in assay [1], in assay [2], in [5], in assay [6] and in [4] was inactive.
In the case of `CNN`, the result in assay [1], in [2], in assay [5] and in assay [4] was inactive.
On to `COc1ccc(C(=O)N2CCCC2=O)cc1`, for which the outcome in assay [1], in [2], in assay [5], in [6] and in assay [4] was inactive.
With `Clc1ccc(C(Cl)(Cl)Cl)cc1Cl`, the outcome in assay [1], in assay [2], in [5], in [6] and in assay [4] was inactive.
In the case of `O=C(C[C@@H]1NCCC[C@H]1O)Cn1cnc2cc(Br)c(Cl)cc2c1=O`, the result in assay [1], in assay [2], in assay [5] and in assay [7] was inactive.
On to `Cn1cc[n+](C)c1` (tested in a mixture with another compound), for which the result in assay [1], in assay [2], in assay [5] and in [4] was inactive.
The AC50 is the midpoint of the concentration-response curve, whichever way the signal moves. Consider `C=C1C[C@@H]2[C@H](CC[C@]3(C)C(=O)CC[C@@H]23)[C@@]2(C)C=CC(=O)C=C12`, for which the result in assay [1], in assay [2], in assay [3], in assay [10], in assay [12] and in assay [13] was inactive. Moreover, the outcome in assay [14] and in assay [15] was inactive. Also, the AC50 in assay [11] is 23 µM (active).
Consider `O=C(O)C(Br)CBr` (stereo unspecified), for which the result in [1], in [2], in [3], in assay [6] and in assay [7] was inactive.
Regarding `CCCCc1ccc(C(=O)O)nc1`, the result in assay [1], in assay [2], in assay [5] and in [4] was inactive.
On to `CC(C)Br`, for which the result in assay [1], in assay [2] and in assay [5] was inactive.
In the case of `Clc1cccc(N2CCNCC2)c1`, the result in assay [1], in assay [3], in [5] and in assay [6] was inactive.
On to `O=C(O)C(Cl)(Cl)Br`, for which the result in assay [1], in [2], in [5], in assay [6] and in assay [7] was inactive.
Take `Cc1ncc2n1-c1ccc(Cl)cc1C(c1ccccc1F)=NC2`: the result in [1], in assay [2], in assay [5], in assay [6] and in assay [7] was inactive.
With `O=C(Cl)c1ccccc1F`, the result in assay [1], in assay [2], in assay [5], in assay [6] and in assay [4] was inactive.

(Values after PubChem BioAssay (EPA / NIEHS).)
